# Measured values: PubChem BioAssay AID686978 (National Center for Advancing Translational Sciences (NCATS), 2013)
# The campaign covered roughly 420,000 compounds. About 64,000 (15%) were called active. Not shown: some 27% with an inconclusive outcome. These entries were drawn from the full list. A number with no mark means an inactive call. Calls follow the shape of the dose curve; as a rule, active = well fitted inhibition curve with a large enough effect; inconclusive = small, poorly fitted or top-dose-only effect; inactive = flat fitted curve, though single readings scatter.
# Assay: qHTS for Inhibitors of human tyrosyl-DNA phosphodiesterase 1 (TDP1): qHTS in cells in absence of CPT; also: nearly all actives have a fitted effect of over 55% in size
# Details: DT40 Tdp1-/- hTDP1 cells, no CPT, ATP luminescence, 48 h; activity change, negative = growth inhibition: at 46.2 µM (top of the series)
# Procedure, shortened: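 Compound effects on proliferation are scored in DT40 Tdp1-/-;hTDP1 cells in the absence of CPT. ATP levels (CellTiter-Glo luminescence) are recorded after a ≥48 hr, 37 °C incubation.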
# % is scaled to controls: 0 for no effect and ±100 for the full control effect; potency is read from the fitted curve at half-maximal effect.
Compound,"activity change, negative = growth inhibition [%]",Potency
CCCn1c(=N)n(CC(O)COc2ccccc2OC)c2ccccc21 (stereo not given),,7.31 µM (active)
Cc1cccc(/C(N)=N/OC(=O)c2ccccc2Cl)c1,-18.2,
O=C(Cc1c(F)cccc1Cl)Nc1ccc(-n2cnnn2)cc1,-10.1,
O=S(N1CCCCCC1)C12CC3CC(CC(C3)C1)C2 (stereo not given),-28.1,
Cc1ccc(N2C(=O)C3C4C=CC(CC4)C3C2=O)cc1Cl (stereo not given),-6.19,
CCOC(=O)Nc1ccccc1N1C(=O)c2ccccc2C1=O,7.52,
NC(N)=Nc1nc(-c2ccccc2)c2cc(Cl)ccc2n1,,16.4 µM (active)
C[C@H](NC(=O)OC(C)(C)C)c1nnc(SCC(N)=O)o1,0.895,
CC(=O)c1ccc(N2CCN(CC(=O)Nc3ccccc3N3CCOCC3)CC2)cc1,,10.3 µM (active)
N#C/C(=C(\O)C(F)(F)F)c1nnc2n1CCCCC2,-0.657,
COc1ccc(CCNC(=O)c2ccco2)cc1,-29.5,
Cc1nc2c(ncn2-c2ccccc2)c(=O)n1NC(=O)CN1CCCC1,3.93,
C#CC(C)(C)NC(=O)CSc1nc2c(c(=O)n(C)c(=O)n2C)n1CCCC,-10.2,
COc1ccccc1CCC(=O)OCC(=O)N1CCN(S(=O)(=O)c2ccc(C)cc2C)CC1,,23.1 µM (active)
CC(C)C[C@@H](COCc1ccc(Cl)cc1)N1CCN(C(=O)c2ccc(Cl)cc2Cl)CCC1=O,,16.4 µM (active)
Cc1ccccc1NC(=O)c1c(NC(=O)c2ccccc2F)sc2c1CCC(C)C2 (stereo not given),-5.64,
CN(C)c1ccc(CNC(=O)CN2C(=O)COc3ccc(S(=O)(=O)N4CCCC4)cc32)cc1,7.19,
COCCCNC(=O)c1ccc(CNS(=O)(=O)c2ccc(NC(C)=O)cc2)cc1,-2.52,
CCOC(=O)C1(S(=O)(=O)c2ccc(Cl)cc2)CCN(Cc2ccccc2)CC1,-22,
CC1=C2C(=O)OC(c3ccoc3)C2(C)CCC1 (stereo not given),-12.7,
O=C(N[C@H]1CC[C@H](CC(=O)N2CCCCC2)O[C@@H]1CO)c1cccc(F)c1,2.47,
COc1ccc2oc(=O)cc(CN3CCOCC3)c2c1,11.8,
COc1ccc(C)cc1NC(=O)NCc1ccccn1,17,
COC(=O)COc1ccc(S(=O)(=O)Nc2ccc(NC(C)=O)cc2)cc1,-4.63,
O=C(Nc1cccc(C(F)(F)F)c1)c1cc(Br)cc(Br)c1O,,13.3 µM (active)

Compound,"activity change, negative = growth inhibition [%]",Potency
COC(=O)c1cc(Oc2ccc(S(=O)(=O)N3CCOCC3)cc2[N+](=O)[O-])cc(C(=O)OC)c1,-27.7,
O=C(c1ccc(Cl)cc1)c1cnc(Nc2ccccc2)s1,-8.04,
COCCC(=O)N1CCC(Oc2ccc(C(=O)NCc3ccon3)cc2)CC1,-24.7,
Cc1ccc(C(=O)N/C(=C/c2cccnc2)C(=O)O)cc1,12,
COC(=O)c1sccc1NC(=O)CCC1CCCC1,-16.7,
COc1ccccc1NC(=O)CSC1=Nc2ccccc2C2=NC(CC(=O)NCc3cccs3)C(=O)N12 (stereo not given),,20.6 µM (active)
CCOCCOC(=O)C1=C(C)NC(=O)NC1c1ccc2c(c1)OCO2 (stereo not given),5.25,
O=C(Cc1ccccc1)NCc1ccc(F)cc1,5.8,
Cc1cc(NC(=O)COc2ccc([N+](=O)[O-])cc2)no1,-27.2,
O=C(NN=CC=Cc1ccccc1)C(O)C(O)C(=O)NN=CC=Cc1ccccc1 (stereo not given),2.13,
CC(=O)c1cccc(-c2cnc3c(NC=O)cc(-c4ccccc4Oc4ccccc4)cn23)c1,,14.6 µM (active)
O=C(Nc1ccccc1)N1CCC(C(=O)N2CCN(Cc3ccccc3)CC2)CC1,-18.5,
COC(=O)c1cc2occc2n1Cc1nc(-c2ccccc2C)oc1C,-19.5,
O=C(c1cn(CC2CCCN(Cc3cc4ccccc4s3)C2)nn1)N1CCCC1 (stereo not given),-9.65,
Cc1nccn1-c1ccc(NC(=O)[C@H]2O[C@@H](n3cnc4c(N)ncnc43)[C@H](O)[C@@H]2O)cc1,1.47,
CCOCCCN1C(=O)CN(C2CCCCC2)C(=O)C1c1ccc(OCC)c(OC)c1 (stereo not given),,inactive
COc1cc(NC(=O)c2[nH]cnc2C(N)=O)cc(C(=O)Nc2cccc(C(F)(F)F)c2)c1,,18.4 µM (active)
N#Cc1ccc(-c2ccc(Cl)cc2)nc1Oc1ccc(F)cc1,3.35,
COc1ccc(-c2nc3c(s2)CCc2onc(-c4ccc(OC)cc4)c2-3)cc1,,16.4 µM (active)
Cc1ccnc(N2CCCC(C(=O)NC3CC3)C2)n1 (stereo not given),9.1,
CCN(CC)CCOc1ccc2c(c1)C(=NNC(=O)c1ccccn1)c1cc(OCCN(CC)CC)ccc1-2,,3.26 µM (active)
CCOC(=O)[C@H]1[C@H]2COc3ccc(Br)cc3[C@@H]2N2C(=O)CN(C)C(=O)[C@@]12C,-2.51,
Cc1ccc(NC(=O)CSc2nc(=O)n(CCN(C)C)c3c2CCCC3)c(C)c1,4.62,
Cc1cc2ncn(CCCCOc3ccccc3)c2cc1C,,14.6 µM (active)
CC(=O)NC(CC(=O)O)c1ccc(F)cc1 (stereo not given),-8.86,

Compound,"activity change, negative = growth inhibition [%]",Potency
OCCNc1nc(Nc2ccc(Cl)c(Cl)c2)nc2ccccc12,,16.4 µM (active)
CSc1nsc(SCC(=O)Nc2cc(C(=O)O)ccc2C)n1,26.8,
CCOc1ccccc1C(=O)NCC(c1ccc(N(C)C)cc1)N1CCCC1 (stereo not given),-76.7,
CCOC(=O)c1ccccc1NC(=O)c1nn(-c2ccc(OC)c(Cl)c2)c(=O)c2c1c1ccccc1n2C,-5.84,
CC(C)(C)c1ccc(NC(=O)COC(=O)CCc2nc3ccccc3c(=O)[nH]2)cc1,-21.3,
O=C(N/N=C/c1cccc(O)c1)c1cc2c(ccc3ccccc32)o1,-11.2,
COc1ccc(OC)c(/C=N/NC(=O)c2ccc[n+](CC(=O)c3ccccc3)c2)c1,-16,
CCOC(=O)c1nnn(-c2nonc2-n2cccc2)c1CN1CCC(C(=O)OCC)CC1,,18.4 µM (active)
C#CCCOC(=O)N1C2=NC(C(=O)OC)=C(C(=O)OC)[C@@H]3N(C)c4ccc(OC)cc4[C@]23C[C@H]1C(=O)OC,-22.5,
CC(C)CC(=O)N=C1SC2CS(=O)(=O)CC2N1CCc1ccccc1 (stereo not given),-18.7,
O=C(Cn1c(-c2cncs2)nc2ccccc21)NC1CCCC1,-9.17,
CCOC(=O)CNC(=O)c1nn(-c2cccc(OC)c2)c(=O)c2ccccc12,-15.7,
CCc1ccc2c(c1)C1(NN=C(c3ccccc3)S1)C(=O)N2 (stereo not given),,2.31 µM (active)
COc1cc([N+](=O)[O-])ccc1NC(=S)N1CCN(c2ccccn2)CC1,-15.4,
CCCc1nnc(NC(=O)CN2C(=O)c3ccccc3S2(=O)=O)s1,3.89,
CC(=O)Nc1ccc2nc(NC(=O)CS(=O)(=O)c3ccc(F)cc3)sc2c1,-14.1,
COc1ccc(Br)cc1/C=N/n1c(C)nnc1C,5.28,
CCOc1ccc(C2C(C(=O)NC)=C(C)Nc3nc4ccccc4n32)cc1OC (stereo not given),0.6,
COc1ccc(NC(=S)Nc2ccccc2Cl)cn1,2.18,
CCCN(CCC)CCNC(=O)Cn1cnc2sc(C)c(S(=O)(=O)N3CCC(C)CC3)c2c1=O,7.29,
CC(C)(C(=O)N1CCC1(C)C(=O)NS(=O)(=O)c1ccc(Br)cc1)c1ccccc1 (stereo not given),-10.3,
Cc1cc(C)n(-c2nnc(N3CCN(c4ccccc4)CC3)nn2)n1,-18.2,
CCn1c(CNC(=O)c2ccco2)nnc1SCC(=O)Nc1cccc(F)c1,25.7,
CCOc1cc(/C=N/NC(=O)c2cccc(S(=O)(=O)N3CCOCC3)c2)ccc1OCC(=O)N(C)C,-4.34,
COc1ccc(Cl)cc1C=CC=Nc1ccc(S(N)(=O)=O)cc1,,16.4 µM (active)

Compound,"activity change, negative = growth inhibition [%]",Potency
COc1ccccc1CCNC(=O)CSc1nnc2ccc(-c3cccnc3)nn12,9.51,
CN(N)c1nc(N2CCCC2)nc(N2CCCC2)n1,-15.5,
Cc1ccc(CN(C)C[C@@H]2OCc3cnnn3CCCC(=O)N([C@@H](C)CO)C[C@H]2C)cc1,-26.1,
NC(=O)c1cc(S(=O)(=O)NCCCc2ccco2)cs1,,8.2 µM (active)
Cc1ccc(C(=O)N/C(=C\c2cccs2)C(=O)NCCc2ccccn2)cc1C,-26.9,
COc1ccc(COC(=O)N/N=C(\C)CC(=O)Nc2ccc(Cl)cc2)cc1,-6.88,
Cc1ccccc1C1=NC(C(F)(F)F)(C(F)(F)F)c2c(n(-c3ccc(F)cc3)c(=O)[nH]c2=O)N1,,23.1 µM (active)
C=CCNC(=O)COC(=O)CNC(=O)c1cc(Cl)cc([N+](=O)[O-])c1,2.59,
CC1CCN(S(=O)(=O)c2ccc(S(=O)(=O)NCc3ccco3)cc2)CC1,-18.4,
CC1CCCN(C(=O)c2cc(-c3ccco3)nc3ccccc23)C1 (stereo not given),-13.8,
CCOc1cccc(-n2nnnc2-c2ccc(OC)cc2)c1,,2.91 µM (active)
CCN(CC)CCn1cnc2c1c(=O)n(CCOC(=O)c1cc(OC)c(OC)c(OC)c1)c(=O)n2C,0.412,
CC1CN(C(=O)CCC(=O)NC2CCN(Cc3ccccc3)CC2)c2ccccc2O1 (stereo not given),4.16,
CCOC(=O)/C(C#N)=C/c1ccc(N2CCCCC2)cc1,3.19,
CCOc1ccc(C(C)NC(=O)CN2C(=O)NC3(CCCCC3)C2=O)cc1OCC (stereo not given),3.71,
Cc1cc(C)n(CCNC(=O)CC2C(=O)NCCN2Cc2ccc(C)o2)n1 (stereo not given),9.42,
CC1CCCCC1NC(=O)c1cn(C)c2ccc(S(=O)(=O)N3CCOCC3)cc2c1=O (stereo not given),8.68,
O=C(C[C@H]1C/C=C\C[C@@H](NC(=O)OCC2c3ccccc3-c3ccccc32)C(=O)O[C@@H](c2ccccc2)CNC1=O)N[C@H](CO)Cc1ccccc1,,18.4 µM (active)
CC(C)(O)C1=C[N+](=O)CC=C1,-3.03,
Nc1cc(=O)n(Cc2ccccc2)c(=O)n1Cc1ccccc1,-9.87,
COc1ccc(CC(=O)NCc2nnc(SCC(=O)Nc3ncc(C)s3)n2C)cc1,,16.4 µM (active)
Cc1nn(C)cc1C(=O)c1ccccc1,1.93,
O=C1[C@@H]2C(Cc3ccc(O)cc3)NC3(C(=O)Nc4ccc(F)cc43)[C@@H]2C(=O)N1c1ccc(F)cc1 (stereo not given in full),-7.72,
CN(C)C(=O)c1ccc(NC(=O)COC(=O)c2cc3c(s2)CCCCC3)cc1,-5.24,
O=C(CC(=O)c1cccnc1)c1ccccc1,,20.6 µM (active)
